WRN helicase inh: WRN helicase (human) inhibition. Q14191. WRN helicase unwinding, fluorescent forked duplex, kinetic. Potency, µM (doses to about 114 µM), hits mostly inhibitors. actives 0.46% (n = 360,000). AID 651768; note: nearly all actives have a fitted effect of over 55% in size
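Fluorescence dequenching readout, ex 525 nm/em 598 nm, kinetic mode: forked duplex DNA (100 nM final) with adjacent fluorophore and quencher unwound by WRN (20 nM final) with 2 mM ATP. Compound preincubation 15 min, room temperature.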
Pol eta inh-1: blocks human DNA polymerase eta activity. Q9Y253. Potency, µM (highest dose often 114 µM), hits mostly inhibitors. actives 1.2% (n = 390,000). AID 588591. recombinant Pol eta, fluorescent DNA replication assay
Target sequence (Q9Y253 whole entry, looked up): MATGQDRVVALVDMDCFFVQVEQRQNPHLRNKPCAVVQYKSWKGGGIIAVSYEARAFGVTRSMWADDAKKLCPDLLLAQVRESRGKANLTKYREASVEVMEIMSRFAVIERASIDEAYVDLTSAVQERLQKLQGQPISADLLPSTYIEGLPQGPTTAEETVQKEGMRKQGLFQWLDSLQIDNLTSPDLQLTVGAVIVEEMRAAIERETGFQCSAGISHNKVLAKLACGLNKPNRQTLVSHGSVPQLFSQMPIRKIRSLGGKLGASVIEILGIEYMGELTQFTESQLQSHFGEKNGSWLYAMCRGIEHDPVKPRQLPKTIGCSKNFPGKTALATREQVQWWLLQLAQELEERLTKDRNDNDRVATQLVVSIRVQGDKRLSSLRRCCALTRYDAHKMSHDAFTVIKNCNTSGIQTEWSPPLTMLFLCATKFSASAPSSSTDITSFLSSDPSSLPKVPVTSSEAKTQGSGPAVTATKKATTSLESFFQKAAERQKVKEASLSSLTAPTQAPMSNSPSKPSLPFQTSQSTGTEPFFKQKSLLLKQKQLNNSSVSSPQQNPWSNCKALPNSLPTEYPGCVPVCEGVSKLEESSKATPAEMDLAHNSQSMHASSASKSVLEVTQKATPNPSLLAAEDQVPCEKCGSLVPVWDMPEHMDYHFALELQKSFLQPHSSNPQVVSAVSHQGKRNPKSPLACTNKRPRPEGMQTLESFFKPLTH
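Fluorescent replication assay: 50 nM final substrate added after a 15 min room-temperature compound preincubation with 10 nM enzyme. Signal taken at 0 min and again at 10 min.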
L3MBTL1 inh: L3MBTL1 (human) inhibition. actives 0.66% (n = 230,000). Q9Y468. AID 485360. Potency, µM (series often up to 57.1 µM), usual class: inhibitors. AlphaScreen L3MBTL1–H3K9me1 peptide binding; note: nearly all actives have a fitted effect of over 60% in size
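First, the protein-peptide complex forms for 30 min at room temperature (L3MBTL1 50 nM, biotinylated H3K9me1 peptide 75 nM). Next, compounds are pin-transferred and incubated 30 min. Finally, AlphaScreen beads are added and read after 30 min.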
POLB inh: inhibitors of human DNA polymerase beta; P06746; Pol beta primer extension/strand displacement, fluorescence kinetic; Potency, µM (highest dose often 114 µM), most hits filed as inhibitors; actives 1.3% (n = 340,000)
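Homogeneous kinetic assay of primer extension and strand displacement by 10 nM Pol beta, preincubated 15 min at room temperature with compound before 50 nM substrate (final) was added. Read at 0 and 10 min; four-parameter Hill fit.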
Pol kappa inh-1: inhibitors of human DNA polymerase kappa; Q9UBT6; purified Pol kappa, fluorescent DNA synthesis assay, 10 min; Potency, µM (highest dose often 107 µM), actives largely listed as inhibitors; actives 0.53% (n = 400,000)
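Activity was followed as the change in fluorescence between reads at 0 and 10 min after starting the reaction with 50 nM substrate. Beforehand, 10 nM polymerase had been preincubated with compound for 15 min at room temperature.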
POLI inh: blocks human DNA polymerase iota activity; Q9UNA4; Pol iota fluorescent replication assay, 10 min; Potency, µM (top dose mostly 115 µM), actives largely listed as inhibitors; actives 1% (n = 390,000); AID 588590
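Pol iota at 10 nM preincubated 15 min with compounds at room temperature; reaction started with fluorescent substrate, 50 nM final. Fluorescence read kinetically at 0 and 10 min; buffer-only wells as negative control.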
TbPGK inh: blocks T. brucei phosphoglycerate kinase. TbPGK coupled GAPDH assay, Kinase-Glo luminescence. shares compounds with Pol kappa inh-1. AID 686980. actives 79% (n = 500). Potency, µM (series often up to 57.5 µM), hits mostly inhibitors; note: nearly all actives have a fitted effect of over 65% in size
Pol iota confirm: Confirm cherry-picked inhibitors of human polymerase iota; shares compounds with Pol kappa inh-1; Pol iota primer extension, TAMRA/BHQ fluorescence; Potency, µM, usual class: inhibitors; actives 77% (n = 1,500); AID 720496
GALK inh confirm: galactokinase (human) inhibition, confirmation; actives 70% (n = 150); shares compounds with Pol eta inh-1; Potency, µM (doses to about 115 µM), actives largely listed as inhibitors; purified GALK, Kinase-Glo ATP depletion luminescence; AID 2015
GALK redox cs: redox cycling activity in phenol red-HRP assay; shares compounds with Pol eta inh-1; Phenol red-HRP H2O2 redox cycling, absorbance 600 nm; Potency, µM (series often up to 115 µM), usual class: inhibitors; actives 40% (n = 150); AID 2035
HEK293 viability: reduces HEK-293 cell viability in GALK counter-screen; AID 2547; Potency, µM (top dose mostly 46.1 µM), most hits filed as inhibitors; shares compounds with Pol eta inh-1; actives 10% (n = 170); HEK-293 viability, ATP luminescence (CellTiter-Glo), 24/48 h
Pol kappa inh-2: confirmation of human DNA polymerase kappa inhibitors; shares compounds with Pol eta inh-1; purified Pol-kappa, fluorescent strand-displacement substrate; Potency, µM, most hits filed as inhibitors; actives 76% (n = 920); AID 720501
Pol eta inh-2: confirmation of human DNA polymerase eta inhibitors; AID 720502; Potency, µM, hits mostly inhibitors; Pol eta primer extension, TAMRA/BHQ fluorescence, 10 min; actives 64% (n = 2,600); shares compounds with Pol eta inh-1
Numbers stand for hits; - = inactive; ? = inconclusive; . = no result shown; [ ] = remark or other dose. Rows were chosen to be rich in hits. Some 2.5% of all compounds tested hit in one or more screens of this group. Calls come from the whole dose curve; as a rule, active = well fitted curve in the direction sought with a large enough effect; inconclusive = small, poorly fitted or top-dose-only effect, or another doubt; inactive = no such curve, though single readings can be large; an effect the other way counts as inactive or inconclusive.

SMILES	WRN helicase inh	Pol eta inh-1	L3MBTL1 inh	POLB inh	Pol kappa inh-1	POLI inh	Pol iota confirm	Pol kappa inh-2	Pol eta inh-2	others
O=CN1CCN(CC(O)Cn2c3ccccc3c3ccccc32)CC1 (stereo not given)	-	-	-	-	-	-	.	.	.
COc1ccc2nc(C)cc(N/N=C/c3cccc(OC)c3O)c2c1	?	?	-	?	79.4µM	?	29.9	?	26.9
COC(=O)c1sccc1NC(=O)c1ccoc1C	-	-	-	-	-	-	.	.	.
CCN(CCCNc1cc2c(c(N)c1S(=O)(=O)O)C(=O)c1ccccc1C2=O)c1ccccc1	-[11.6 µM]	25.1µM	.	.	.	.	67	?	75.7
CN1CCN(c2cc(-c3ccccc3Cl)ncn2)CC1	.	.	.	.	-	.	.	.	.
O=C(/C=C/c1ccco1)c1cccnc1	?	14µM	.	-	?	?	67	.	30
CCOC(=O)C(=Cc1ccccc1)C(=O)OCC	.	.	.	.	-	.	.	.	.
Cc1c(NC(=O)Cc2ccc(F)cc2)cccc1-c1nc2cccnc2s1	.	-	.	?	-	?	.	.	.
O=C(O)/C=C/c1ccc([N+](=O)[O-])o1	-	20µM	?	?	?	25µM	30	.	24	TbPGK inh=4.6µM
O=C(COC(=O)COc1ccccc1[N+](=O)[O-])Nc1ccccc1Br	-	-	-	?	-	-	.	.	.
O=c1cc(-c2ccccc2)oc2ccc(Br)cc12	-	-	-	.	-	?	.	.	.
Cc1cc(C)n(-c2ccc(Cl)c(C(=O)NCc3ccccc3)n2)n1	-	-	-[11.4 µM]	-	-	-	.	.	.
NS(=O)(=O)c1ccc(N=Nc2c[nH]c(=O)c(O)c2)cc1	?	22µM	?	?	?	14µM	.	.	54	TbPGK inh=18µM
CN(C)c1ccc(C=C2C(=O)c3ccccc3C2=O)cc1	.	.	.	.	-	-	.	.	.
Cc1ccc(C(=O)O)cc1N1C(=O)c2cccc3c([N+](=O)[O-])ccc(c23)C1=O	?	10µM	22.4µM	17.8µM	39.8µM	15.8µM	26.7	6.7	30.1
CC1CCN(C(=O)CSc2nc3ncccc3[nH]2)CC1	-	-	.	-	-	-	.	.	.
CCOc1cc(/C=N/Nc2ccc(S(=O)(=O)Nc3ccccc3C(=O)O)cc2[N+](=O)[O-])cc(Cl)c1O	?	25.1µM	.	.	.	.	47.4	23.8	67.5
O=C(N/N=C/c1cccn1-c1cccc(C(=O)O)c1)Nc1ccccc1	-[11.6 µM]	7.94µM	?	28.2µM	79.4µM	?	75.2	.	60.1
O=C1C=C(O)c2[nH]c(=O)ccc2C1=O	?	18µM	.	.	?	18µM	53	24	48
COc1ccc(C2CC(=O)N3CN(Cc4ccco4)CSC3=C2C#N)cc1 (stereo not given)	-	-	-	?	-	?	.	.	.
Cc1ccc(/C=C/c2onc(C)c2S(=O)(=O)N2CCC(C(=O)N3CCOc4ccccc43)CC2)cc1	.	-	.	-	-	-	.	.	.
CC(=O)Nc1nonc1NC(C)=O	-	-	-	-	-	-	.	.	.
CN(C)CCCn1cc(C2=C(c3c[nH]c4ccccc34)C(=O)NC2=O)c2ccccc21	.	.	.	.	-[19.4 µM]	.	.	.	.
S=c1[nH]nc(-c2ccncc2)n1/N=C/C=C/c1ccco1	?	28µM	18µM	20µM	-	?	42	30	27
COc1cccc(C(=O)N2CCOCC2)c1	-	-	?	-	-	-	.	.	.
SMILES	WRN helicase inh	Pol eta inh-1	L3MBTL1 inh	POLB inh	Pol kappa inh-1	POLI inh	Pol iota confirm	Pol kappa inh-2	Pol eta inh-2	others
Cc1cc(C)c(Nc2cc(S(=O)(=O)O)c(N)c3c2C(=O)c2ccccc2C3=O)c(C)c1	56µM	18µM	16µM	20µM	?	?	.	34	?	TbPGK inh=29µM
CN(C)CCNC(=O)C(c1ccccc1)c1ccccc1	-	-	-	-	-	-	.	.	.
CC(C)c1cccc(-c2ccc3c(c2)S(=O)(=O)c2cccc(C(=O)O)c2C3=O)c1	-	-	-	.	-	-	.	.	.
CC(=O)Nc1ccc(C=NNc2ccc(S(=O)(=O)Nc3ccccc3C(=O)O)cc2[N+](=O)[O-])cc1	?	22.4µM	?	.	-	?	?	21.2	75.7
CCCC[n+]1c2ccccc2cc2ccccc21	-[11.6 µM]	-	.	-	-	?	.	.	.
CCOc1cc(/C=N/NC(=O)c2ccc(-c3csc(Nc4ccc(C)cc4)n3)cc2)ccc1OCC(=O)O	50µM	18µM	-	5µM	32µM	8.9µM	30	19	76	TbPGK inh=12µM
Cc1cccc2c(N=NC(=O)c3ccc(NS(=O)(=O)c4cccs4)cc3)c(O)[nH]c12	20µM	11µM	-	.	?	?	17	.	19
CCOC(=O)C1=C(C)N=C2SC=C(C)N2C1c1ccc(OC)cc1 (stereo not given)	-	-	-	-	-	?	.	.	.
O=C1C=C(NCc2ccccc2)c2ccccc2C1=O	?	5.62µM	22.4µM	?	-	1µM	42.3	.	84.9	GALK inh confirm=21.1µM;GALK redox cs=16.8µM;HEK293 viability=?
CCC(=O)Nc1ccc2nc3c(=O)[nH]c(=S)[nH]c3nc2c1	?	18µM	.	40µM	45µM	?	27	17	30
O=C(O)c1ccccc1NS(=O)(=O)c1ccc(NNC(=S)Nc2ccc(OC(F)F)cc2)c([N+](=O)[O-])c1	?	25.1µM	.	89.1µM	?	?	75.2	.	75.7
COc1ccc(CCN2CC(C(=O)NCCc3ccccc3)CC2=O)cc1OC (stereo not given)	-	-	.	?	-	-	.	.	.
COc1ccccc1-c1nnc2sc(-c3cnccn3)nn12	?	45µM	.	?	-	?	75	.	?

Bioassay records deposited in PubChem by National Center for Advancing Translational Sciences (NCATS).
